{
  "source": "paper PMC4336329",
  "about": "(PLoS ONE, 2015)",
  "note": "About 14,000 (4.5%) of roughly 310,000 compounds showed an effect of 50% or more. Effects have a minus sign here. The list comes from a sample in which strong results are over-represented; it also holds similar structures and randomly drawn compounds.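 Further: peak tail current of the secondary pulse compared with the same well before compound.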",
  "data": [
    {"biological_target": "human ether-à-go-go-related gene (hERG) potassium channel (human, UniProt Q12809)", "sequence (Q12809 whole entry, looked up)": "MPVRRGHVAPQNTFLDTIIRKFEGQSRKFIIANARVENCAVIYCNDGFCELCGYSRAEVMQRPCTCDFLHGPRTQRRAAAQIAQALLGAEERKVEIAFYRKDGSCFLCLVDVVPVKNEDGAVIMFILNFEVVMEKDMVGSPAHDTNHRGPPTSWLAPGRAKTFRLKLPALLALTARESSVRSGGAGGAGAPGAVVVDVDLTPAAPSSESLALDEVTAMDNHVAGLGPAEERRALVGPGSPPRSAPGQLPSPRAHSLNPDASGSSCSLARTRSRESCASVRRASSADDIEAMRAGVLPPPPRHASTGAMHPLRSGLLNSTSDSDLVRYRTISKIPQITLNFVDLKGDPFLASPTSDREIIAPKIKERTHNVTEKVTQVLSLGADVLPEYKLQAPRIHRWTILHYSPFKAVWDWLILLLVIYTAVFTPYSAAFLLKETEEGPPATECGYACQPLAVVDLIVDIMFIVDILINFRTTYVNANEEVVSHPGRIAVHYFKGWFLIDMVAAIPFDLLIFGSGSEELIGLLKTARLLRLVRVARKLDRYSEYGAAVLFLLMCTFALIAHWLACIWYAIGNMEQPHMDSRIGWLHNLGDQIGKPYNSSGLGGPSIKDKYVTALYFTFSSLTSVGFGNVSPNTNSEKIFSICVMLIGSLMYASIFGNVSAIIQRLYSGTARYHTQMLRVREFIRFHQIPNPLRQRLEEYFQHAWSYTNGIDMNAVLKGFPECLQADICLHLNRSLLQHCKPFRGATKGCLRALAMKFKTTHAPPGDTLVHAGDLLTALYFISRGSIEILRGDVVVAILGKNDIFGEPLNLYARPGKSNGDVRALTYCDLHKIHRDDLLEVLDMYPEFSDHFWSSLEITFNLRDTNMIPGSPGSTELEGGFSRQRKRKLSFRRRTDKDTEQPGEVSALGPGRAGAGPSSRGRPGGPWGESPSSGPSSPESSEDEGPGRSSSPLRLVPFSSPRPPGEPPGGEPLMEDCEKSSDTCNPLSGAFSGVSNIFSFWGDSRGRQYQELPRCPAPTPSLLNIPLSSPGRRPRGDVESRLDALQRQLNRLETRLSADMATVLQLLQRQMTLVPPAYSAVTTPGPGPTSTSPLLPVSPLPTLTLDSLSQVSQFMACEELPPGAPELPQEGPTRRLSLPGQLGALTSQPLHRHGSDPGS", "assay": "primary screen, population patch clamp on CHO cells stably expressing hERG; higher = less effect of the substance", "units": {"hERG current change (%, negative = inhibition) at 10uM": "%"}, "values": [
      {"compound": "O=C(c1ccccc1NS(=O)(=O)c1ccc(F)cc1)N1CCCCC1", "hERG current change (%, negative = inhibition) at 10uM": -4.35},
      {"compound": "O=c1c2cc(NC(=S)NC3CCCC3)ccc2nc2n1CCCCC2", "hERG current change (%, negative = inhibition) at 10uM": -59.6},
      {"compound": "CC(C)Cn1c(N)c(C(=O)COC(=O)C2=COCCO2)c(=O)n(C)c1=O", "hERG current change (%, negative = inhibition) at 10uM": 14.1},
      {"compound": "CCNc1nc(N2CCOCC2)nc(N(c2ccccc2)c2ccccc2)n1", "hERG current change (%, negative = inhibition) at 10uM": -12.9},
      {"compound": "O=C(CNC(=S)N(CCCN1CCOCC1)Cc1cccs1)NC1CCCCCCC1", "hERG current change (%, negative = inhibition) at 10uM": -61.1},
      {"compound": "O=C(c1ccc(Br)o1)N1CCC(Cc2ccccc2)CC1", "hERG current change (%, negative = inhibition) at 10uM": -10.5},
      {"compound": "CCOC(=O)c1c(NC(=O)COc2ccccc2)sc2c1CC(C)(C)NC2(C)C", "hERG current change (%, negative = inhibition) at 10uM": 14.3},
      {"compound": "COc1ccccc1/C=C/CN1CCC(Oc2ccc(C(=O)N3CCCC3)cc2)CC1", "hERG current change (%, negative = inhibition) at 10uM": -24.3},
      {"compound": "CCOC(=O)C1(CCOC)CCN(Cc2cnc(-c3cccc(C)c3)nc2)CC1", "hERG current change (%, negative = inhibition) at 10uM": -5.81},
      {"compound": "Cn1c(=O)c2c(nc(Sc3ccccc3N)n2C)n(C)c1=O", "hERG current change (%, negative = inhibition) at 10uM": 11.4},
      {"compound": "COc1ccc(S(=O)(=O)Nc2nc3c(s2)C(=O)CC(C)(C)C3)cc1", "hERG current change (%, negative = inhibition) at 10uM": -10.3},
      {"compound": "Cc1ccc(NC(=O)c2cc([N+](=O)[O-])ccc2N2CCCC2)cc1", "hERG current change (%, negative = inhibition) at 10uM": -0.291},
      {"compound": "CCOC(=O)c1oc2ccccc2c1COC(=O)C(C)NC(=O)c1ccco1", "note": "(stereo not drawn)", "hERG current change (%, negative = inhibition) at 10uM": -16.5},
      {"compound": "Cc1ccc(N(C(=O)c2snc(C(N)=O)c2N)C(C(=O)NCC2CCCO2)c2c[nH]c3ccccc23)cc1", "note": "(stereo not drawn)", "hERG current change (%, negative = inhibition) at 10uM": -6.36},
      {"compound": "CCN(CC)C(=O)CSc1ncnc2c1cnn2-c1ccccc1", "hERG current change (%, negative = inhibition) at 10uM": -14.2},
      {"compound": "Cc1c(C(=O)N/N=C/c2ccccn2)nnn1-c1nonc1N", "hERG current change (%, negative = inhibition) at 10uM": -15.6},
      {"compound": "COc1cc(Cl)c([C@@H]2C[C@H]3CN(c4ccccc4)C(=O)[C@]34CCCN24)cc1OC", "hERG current change (%, negative = inhibition) at 10uM": -70.9},
      {"compound": "CCOc1ccc(CC(=NCCc2ccccc2)C2=C(O)CC(C)(C)CC2=O)cc1OCC", "hERG current change (%, negative = inhibition) at 10uM": -21.3},
      {"compound": "CN(C)CCn1c(=O)n(-c2ccc(F)cc2)c(=O)c2c3c(sc21)CCCCC3", "hERG current change (%, negative = inhibition) at 10uM": -18.6},
      {"compound": "Cc1ccc(OCC(=O)N/N=C2/SCC(=O)N2Cc2ccco2)cc1", "hERG current change (%, negative = inhibition) at 10uM": -28},
      {"compound": "CCNC(=S)N/N=C(\\C)c1ccc2c(c1)OCCO2", "hERG current change (%, negative = inhibition) at 10uM": 13.4},
      {"compound": "Cc1ccc(NC(=S)N/N=C2\\CCCCC2C)cc1", "note": "(stereo not drawn)", "hERG current change (%, negative = inhibition) at 10uM": -10.4},
      {"compound": "OCCOc1cccc(CN2CCC(CO)(CCOc3ccccc3)CC2)c1", "hERG current change (%, negative = inhibition) at 10uM": -51.3},
      {"compound": "Cc1cccc[n+]1CCCCCCCCCC[n+]1ccccc1C.[Br-]", "hERG current change (%, negative = inhibition) at 10uM": 37.8},
      {"compound": "CCOC(=O)c1c(NC(=O)C2C3CCC(O3)C2C(=O)O)sc2c1CCC(CC)C2", "note": "(stereo not drawn)", "hERG current change (%, negative = inhibition) at 10uM": -21.1},
      {"compound": "CCN1CCN(CC(=O)N2N=CCC2c2ccccc2)CC1", "note": "(stereo not drawn)", "hERG current change (%, negative = inhibition) at 10uM": 3.12},
      {"compound": "CCn1nc(C)cc1C(=O)N1CCCC(C(=O)c2ccc(OC)cc2C)C1", "note": "(stereo not drawn)", "hERG current change (%, negative = inhibition) at 10uM": 3.32},
      {"compound": "Cc1ccc(NC2(C(F)(F)F)N=C(c3ccccc3)NC2=O)nc1", "note": "(stereo not drawn)", "hERG current change (%, negative = inhibition) at 10uM": 18.4},
      {"compound": "COCCn1cnnc1SCC(=O)Nc1sccc1C(N)=O", "hERG current change (%, negative = inhibition) at 10uM": -2.66},
      {"compound": "Cc1nc2scc(C)n2c(=O)c1S(=O)(=O)NCCc1ccc(Cl)cc1", "hERG current change (%, negative = inhibition) at 10uM": 7.69},
      {"compound": "COc1ccc(C(=O)Nc2cccc(-c3ccc4nncn4n3)c2)cc1OC", "hERG current change (%, negative = inhibition) at 10uM": 8.84},
      {"compound": "CCC(=O)OCC(=O)Nc1cc(S(=O)(=O)N(C)C)ccc1Cl", "hERG current change (%, negative = inhibition) at 10uM": 17.1},
      {"compound": "Cc1cccc(C)c1OCC(O)CN1CCN(c2ccccn2)CC1", "note": "(stereo not drawn)", "hERG current change (%, negative = inhibition) at 10uM": -35.5},
      {"compound": "Cc1ccc(S(=O)(=O)N2CCOCC2)cc1NC(=O)COC(=O)Cc1cccs1", "hERG current change (%, negative = inhibition) at 10uM": -62.8},
      {"compound": "Cc1ccc(CSCCNC(=O)CN(c2ccccc2)S(C)(=O)=O)cc1", "hERG current change (%, negative = inhibition) at 10uM": 1.75},
      {"compound": "CCN(CC)CCN(C(=O)c1ccc(S(=O)(=O)N2CCCCC2)cc1)c1nc2cc3c(cc2s1)OCO3.Cl", "hERG current change (%, negative = inhibition) at 10uM": -37.6},
      {"compound": "CSc1ccccc1NC(=O)CN1CCN(Cc2ccccc2)CC1", "hERG current change (%, negative = inhibition) at 10uM": -66.3},
      {"compound": "O=C(Nc1ccc(Cl)c(Cl)c1)N(CCCN1CCOCC1)Cc1cccnc1", "hERG current change (%, negative = inhibition) at 10uM": -55.5},
      {"compound": "CN(C)CCCn1c(=O)n(Cc2ccco2)c(=O)c2c3c(sc21)CCCCC3", "hERG current change (%, negative = inhibition) at 10uM": -71.1},
      {"compound": "Cc1nnc(SCC(=O)Nc2cccc(N)c2)n1-c1ccccc1", "hERG current change (%, negative = inhibition) at 10uM": -10.1},
      {"compound": "COc1ccc(NS(=O)(=O)c2cc(NC(=O)C3CC3)ccc2N2CCCCC2)cc1", "hERG current change (%, negative = inhibition) at 10uM": 9.99},
      {"compound": "O=C(c1cccc(Br)c1)N1CCN(c2cnn(-c3ccccc3)c(=O)c2Cl)CC1", "hERG current change (%, negative = inhibition) at 10uM": -47.4}
    ]}
  ]
}
